Results reported in PubChem BioAssay AID1209 (Sanford-Burnham Center for Chemical Genomics, 2008).
The whole screen tested about 190,000 compounds, of which about 810 (0.43%) were called active. This is one part of a sample in which actives are shown more often than they occur. Cut-off read from the data, not from the text of the source: active = inhibition above about 50%; inactive = the rest.

Each molecule was assayed against Mannose-6-phosphate isomerase (Homo sapiens) (UniProt P34949) (assay: inhibitors of human PMI, primary screen, biochemical, fluorescence intensity, coupled assay (AID 1209;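 note: plate controls were DMSO vehicle for no effect and wells lacking substrate for full effect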)). Details: purified PMI enzyme, at 20 µM, hits give high values.
Chain of Mannose-6-phosphate isomerase (Homo sapiens) (P34949 whole entry, looked up): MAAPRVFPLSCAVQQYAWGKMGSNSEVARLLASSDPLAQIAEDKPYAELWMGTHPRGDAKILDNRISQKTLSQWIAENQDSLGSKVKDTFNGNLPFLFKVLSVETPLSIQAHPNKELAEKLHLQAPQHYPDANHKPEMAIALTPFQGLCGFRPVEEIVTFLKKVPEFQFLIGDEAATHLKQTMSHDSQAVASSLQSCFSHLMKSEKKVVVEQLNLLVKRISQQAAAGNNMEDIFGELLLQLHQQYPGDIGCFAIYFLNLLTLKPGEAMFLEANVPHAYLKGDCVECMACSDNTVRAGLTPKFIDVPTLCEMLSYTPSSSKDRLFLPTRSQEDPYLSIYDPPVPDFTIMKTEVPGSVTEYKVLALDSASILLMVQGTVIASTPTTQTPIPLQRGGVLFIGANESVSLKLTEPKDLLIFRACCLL

inhibition, active:
CCCC[n+]1c(C)sc2ccc(C)cc21 61.6%, CC(c1nc2ccccc2o1)N1C(=O)c2ccccc2C1=O (stereo unspecified) 66.9%, COC(=O)c1cccc(-n2[nH]nnc2=S)c1 64.8%, COc1ccc(NC(=O)CSc2nc3c(c(-c4cccs4)c2C#N)CN(C)CC3)cc1OC 59.8%, CC(C)c1ccc(C(=O)CSc2ncn[nH]2)cc1 83%, O=C(Nc1cc(N2CCOCC2)ncn1)NC1(C(F)(F)F)Oc2ccc(Cl)cc2O1 (stereo unspecified) 74.1%, Nc1c(C(=O)N2CCOCC2)sc(=S)n1-c1ccccc1 53.3%, CC(C)[C@H]1CN=C2N(CCNC(=O)CCC3CCCCC3)[C@H](Cc3ccc(O)cc3)CN21 65.2%, COc1cc(CNc2ccc3[nH]c(=O)[nH]c3c2)ccc1OCC(=O)NC(C)(C)C 82.4%, CCCN1CCCc2cc(CN)ccc21 50.7%, COc1ccc(/C=C(\C#N)C(=O)OCCNC(=O)c2ccncc2)cc1 67.7%, CC1=CC(C)(C)Nc2ccc(OC(=O)CN3C(=O)c4cccc5cccc(c45)C3=O)cc21 53.4%, CC(=O)N1CCc2c(sc(NC(=O)c3ccc([N+](=O)[O-])o3)c2C#N)C1 59%, O=C(CCc1ccccc1)Nc1cc(NC(=O)CCc2ccccc2)cc(C(=O)O)c1 63.6%

inhibition, inactive:
O=c1c(O)c(-c2ccc(O)cc2O)oc2cc(O)cc(O)c12 -15.2%, Fc1ccccc1Cn1c2[n+](c3ccc(C(F)(F)F)cc31)CCCCC2 10.3%, Cc1ccc(Nc2c(F)c(F)c(F)c(F)c2C(=O)O)cc1 -24%, O=S(=O)(Nc1ccc(Cl)cc1)c1ccc(N2CCOCC2)c(NC(=S)NCCN2CCOCC2)c1 12.4%, CCN(CC)c1ccc2c(C)c(Cl)c(=O)oc2c1 -1.5%, Oc1ccc(/C=N/NC(=S)Nc2cccnc2)cc1O 43.5%, CN(c1ccccc1)S(=O)(=O)c1cccc(C(=O)NNC(=O)c2ccccc2)c1 7.8%, Oc1cccc(NC(=S)Nc2ccc(SC(F)F)cc2)c1 18.1%, O=C(CCN1CCOCC1)c1ccc(Cl)cc1 25.9%, O=c1[nH]c(-c2ccc(F)cc2)nc2c1sc(=S)n2-c1ccccc1 -0.9%, O=C(NNC(=O)C(c1ccccc1)c1ccccc1)c1ccccn1 10.3%, O=C1OC(Nc2ncccn2)c2ccccc21 (stereo unspecified) 4.9%, COC(=O)[C@@H](N)Cc1ccc(O)cc1 2.6%, CCOC(=O)c1nn(-c2ccccc2)c(=O)c2c(N)scc12 36.2%, CC(=O)Nc1c(O)nc(SCC(=O)Nc2sc3c(c2C#N)CCCCCC3)[nH]c1=O 1.2%, O=C(CSC1CC(=O)N(c2ccc(C(=O)O)cc2)C1=O)Nc1ccc(Cl)cc1 (stereo unspecified) -7.6%, O=C(NC1CCCCCC1)C(=S)N1CCCC1 4.7%, Cc1ccc(NC(=O)CSc2n[nH]c(-c3ccco3)n2)c(C)c1 -4%, CC1(C)CC(N2CCCC2)=CC(=[N+]2CCCCC2)C1 12.6%, CC1CCCN(S(=O)(=O)c2ccccc2[N+](=O)[O-])C1 (stereo unspecified) 9.5%, OC1(c2ccc3ccccc3c2)CCN(Cc2ccccc2)C1 (stereo unspecified) -11.8%, CC(=O)c1c(C)oc2c1C(=O)c1ccccc1C2=O 0.2%, COc1ccc(OC)c([C@@H]2OCCC=C[C@H]2C)c1 -2.1%, COc1ccc(S(=O)(=O)n2nc(OC(C)=O)cc2N)cc1 -1.2%, O=c1cc(-c2ccc(O)cc2)oc2c([C@@H]3O[C@H](CO)[C@@H](O)[C@H](O)[C@H]3O)c(O)c([C@@H]3O[C@H](CO)[C@@H](O)[C@H](O)[C@H]3O)c(O)c12 -0.7%, N#CCCN1CCN(C(=S)c2ccc(-c3ccc(Cl)cc3)o2)CC1 25.7%, CCOC(=O)c1c(C)oc2ccc(O)cc12 8.3%, CCOc1ccccc1OCc1nn2c(COc3ccccc3)nnc2s1 45.2%, O=S(=O)(NCCNS(=O)(=O)c1cccs1)c1cccs1 -15.3%, CC(C)C(=O)Nc1cccc(C(=O)N2CCCCC2C)c1 (stereo unspecified) 15.5%, CCc1ccc(NC(=S)Nc2cccc3cnccc23)cc1 40.2%, COc1ccc(N=Cc2c(O)ccc3ccccc23)cc1 37%, CN(C)/C=N/c1ncc(C(=O)c2ccc(Cl)cc2Cl)s1 -11.6%, COc1ccc(C(=O)Nc2sc3c(c2C#N)CCN(C(C)=O)C3)cc1 5.9%, COc1ccccc1NC(=O)Cc1csc(NC(=O)c2ccccc2)n1 5.9%, O=C(Cc1ccc(Nc2nc(=S)[nH]c3ccccc23)cc1)NC1CCCCC1 -5.3%, Nc1ccc(N(CCO)CCO)cc1 4.7%, Cc1[nH]n(-c2ccccc2)c(=S)c1C=NCCCN=Cc1c(C)[nH]n(-c2ccccc2)c1=S -3.9%, CC(C)C(C(=O)OCC(=O)c1cccc([N+](=O)[O-])c1)N1C(=O)[C@@H]2[C@H]3CC[C@H](C3)[C@@H]2C1=O (stereo partly specified) 21.3%, O=C1SC(SC(=Nc2ccccc2)Nc2ccccc2)C(=O)N1c1ccccc1 (stereo unspecified) -11.6%, COc1ccc(N/C=C2\CCOC2=O)cc1 -13%, CCCC(=O)Nc1cc(OC)c(OC)cc1C(=O)O 6.8%, COc1ccccc1Sc1ccccc1/C=N/NC(N)=O 2.1%, Cc1ccc(CNC(=O)CCCCn2c(=O)[nH]c3ccsc3c2=O)cc1 -4.3%, COC(=O)c1c(NC(=S)Nc2cc(OC)c(Cl)cc2OC)sc2c1CCCCC2 25.1%, Cc1cccc(-n2c(=O)c3c4c(sc3n3c(=S)[nH]nc23)CCC4)c1 -0.7%, O=C(NC1CC1)C1CCN(c2ncnc3c2sc2cccc(F)c23)CC1 7.9%, CCOC(=O)N/C(N)=N/c1nc2ccccc2s1 3.7%, O=C(CN1CCCC1)Nc1ccc(F)cc1 -11.5%, CNC(=O)/C(C#N)=C/c1ccc(-c2ccc(OC)cc2[N+](=O)[O-])o1 28.2%, CCOC(=O)N1CCN(S(=O)(=O)c2cccc3cccnc23)CC1 -9.6%, CCOc1cc(/C=C2/C(=O)N(c3ccccc3)N=C2C)ccc1OC(=O)c1ccco1 37.5%
